# Records with an inconclusive call do not appear. A call without a number means that no potency is given here. The source made the active and inactive calls. Unless noted, the call rests on the fitted dose curve.
# Experiments:
# [1] = qHTS for Inhibitors of the Functional Ribonucleoprotein Complex (vRNP) of Lassa (LASV) Arenavirus: LASV Primary Screen - GLuc reporter signal (AID 1347082; calls by dose curve; tested in HEK293 reporter line; further: nearly all actives have a fitted effect of over 60% in size; further: potency means the concentration at half of the fitted maximal effect)
# [2] = qHTS for Inhibitors of the Functional Ribonucleoprotein Complex (vRNP) of Lassa (LASV) Arenavirus: Viability assay - alamar blue signal for LASV Primary Screen (AID 1347083; calls by dose curve; tested in HEK293 reporter line; further: series mostly up to about 57 µM; nearly all actives have a fitted effect of over 80% in size)
# [3] = qHTS for Inhibitors of the Functional Ribonucleoprotein Complex (vRNP) of Lymphocytic Choriomeningitis Arenaviruses (LCMV): Viability assay - alamar blue signal for LCMV Primary Screen (AID 1347085; calls by dose curve; tested in HEK293 reporter line; further: nearly all actives have a fitted effect of over 80% in size; further: potency means the concentration at half of the fitted maximal effect)
# [4] = target: Nucleoprotein (Lymphocytic choriomeningitis virus (strain Armstrong)) (UniProt P09992); assay: qHTS for Inhibitors of the Functional Ribonucleoprotein Complex (vRNP) of Lymphocytic Choriomeningitis Arenaviruses (LCMV): LCMV Primary Screen - GLuc reporter signal (AID 1347086); further: nearly all actives have a fitted effect of over 70% in size; further: potency means the concentration at half of the fitted maximal effect
# [5] = qHTS of pediatric cancer cell lines to identify multiple opportunities for drug repurposing: Primary screen for TC32 cells (AID 1347089; active means well fitted curve in the direction sought with a large enough effect; an effect the other way counts as inactive or inconclusive; further: potency means the concentration at half of the fitted maximal effect; nearly all actives have a fitted effect of over 60% in size)
# Procedure, shortened: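 In the primary qHTS, MIPE compounds were tested at 11 concentrations (0.78 nM to 46 µM) and NPC compounds at 8 (0.59 nM to 46 µM) on TC32 cells for 48 h. CellTiter-Glo luminescence gave viability.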
# [6] = qHTS of pediatric cancer cell lines to identify multiple opportunities for drug repurposing: Primary screen for DAOY cells (AID 1347090; active means well fitted curve in the direction sought with a large enough effect; an effect the other way counts as inactive or inconclusive; further: potency means the concentration at half of the fitted maximal effect; nearly all actives have a fitted effect of over 55% in size)
# Procedure, shortened: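 Eight- or eleven-point concentration series, 48 h treatment at 37 degrees C in growth media; readout CellTiter-Glo luminescence. Potency and efficacy were taken from the concentration-response curves.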
# [7] = qHTS of pediatric cancer cell lines to identify multiple opportunities for drug repurposing: Primary screen for A673 cells (AID 1347092; active means well fitted curve in the direction sought with a large enough effect; an effect the other way counts as inactive or inconclusive; further: potency means the concentration at half of the fitted maximal effect; nearly all actives have a fitted effect of over 45% in size)
# Procedure, shortened: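 48 h compound exposure, A673, 500-1,000 cells/well, 37 degrees C/5% CO2. MIPE: 11-point, 0.78 nM-46 µM; NPC: 8-point, 0.59 nM-46 µM (final). Readout CellTiter-Glo luminescence after 15 min RT.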
# [8] = qHTS of pediatric cancer cell lines to identify multiple opportunities for drug repurposing: Primary screen for BT-37 cells (AID 1347094; active means well fitted curve in the direction sought with a large enough effect; an effect the other way counts as inactive or inconclusive; further: potency means the concentration at half of the fitted maximal effect)
# Procedure, shortened: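 Cells seeded at 500-1,000 cells/well in growth media, rested 5 hours at 37 degrees C, 5% CO2, then dosed; MIPE compounds at 11-point (from 0.78 nM) and NPC at 8-point (from 0.59 nM) final concentrations. Viability by CellTiter-Glo luminescence after 48 hours.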
# [9] = qHTS of pediatric cancer cell lines to identify multiple opportunities for drug repurposing: Primary screen for U-2 OS cells (AID 1347096; active means well fitted curve in the direction sought with a large enough effect; an effect the other way counts as inactive or inconclusive; further: potency means the concentration at half of the fitted maximal effect; nearly all actives have a fitted effect of over 50% in size)
# Procedure, shortened: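 Cells (500-1,000/well) in growth media were settled 5 h at 37 degrees C, then given compounds for 48 h. Viability was read as CellTiter-Glo luminescence. Primary runs used MIPE at 11 points (0.78 nM-46 µM) and NPC at 8 points (0.59 nM-46 µM); follow-ups used 11 points.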
# Nucleoprotein (Lymphocytic choriomeningitis virus (strain Armstrong)), sequence (P09992 whole entry, looked up): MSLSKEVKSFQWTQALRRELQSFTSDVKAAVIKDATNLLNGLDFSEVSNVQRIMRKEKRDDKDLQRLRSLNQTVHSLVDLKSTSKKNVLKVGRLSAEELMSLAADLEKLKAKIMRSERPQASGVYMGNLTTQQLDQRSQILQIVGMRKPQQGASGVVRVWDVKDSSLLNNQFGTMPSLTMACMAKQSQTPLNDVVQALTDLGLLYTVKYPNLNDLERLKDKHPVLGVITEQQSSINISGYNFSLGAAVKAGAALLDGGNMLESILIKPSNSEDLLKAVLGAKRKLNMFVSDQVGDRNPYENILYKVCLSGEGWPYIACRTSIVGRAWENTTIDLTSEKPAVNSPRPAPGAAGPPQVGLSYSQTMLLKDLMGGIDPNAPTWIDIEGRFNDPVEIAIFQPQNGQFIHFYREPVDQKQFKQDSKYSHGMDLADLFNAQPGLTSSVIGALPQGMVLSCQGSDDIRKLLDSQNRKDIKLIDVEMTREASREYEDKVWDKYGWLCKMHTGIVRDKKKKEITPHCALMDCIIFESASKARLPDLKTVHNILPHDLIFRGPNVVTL
structure (smiles),measurement,setting,value
C[C@@H]1C[C@H]2[C@@H]3C[C@H](F)C4=CC(=O)C(Cl)=C[C@]4(C)[C@@]3(F)[C@@H](O)C[C@]2(C)[C@@]1(O)C(=O)CO,Potency,[1],inactive
same,Potency,[2],inactive
same,Potency,[3],inactive
same,Potency,[4],inactive
Clc1ccc(Nc2nnc(Cc3ccncc3)c3ccccc23)cc1,Potency,[1],inactive
same,Potency,[3],inactive
same,Potency,[4],inactive
COc1cc(N)c(Cl)cc1C(=O)NC1CCN(CCCOc2ccc(F)cc2)CC1OC (centres undefined),Potency,[1],inactive
same,Potency,[2],inactive
same,Potency,[4],inactive
O=C1OC2(c3ccccc31)c1cc(I)c(O)c(I)c1Oc1c2cc(I)c(O)c1I,Potency,[1],inactive
same,Potency,[2],inactive
same,Potency,[4],inactive
COC[C@@H](c1ccc(C(F)(F)F)cc1)N1CCN(C2(C)CCN(C(=O)c3c(C)ncnc3C)CC2)C[C@H]1C,Potency,[1],inactive
same,Potency,[3],38500 nM (active)
COC(=O)C1=C(C)NC(C)=C(C(=O)OCCCN2CCC(c3ccccc3)(c3ccccc3)CC2)C1c1cccc([N+](=O)[O-])c1 (centres undefined),Potency,[1],inactive
same,Potency,[2],inactive
same,Potency,[4],inactive
O=C(Nc1ccc([N+](=O)[O-])cc1Cl)c1cc(Cl)ccc1O,Potency,[1],inactive
same,Potency,[3],inactive
O=C(CS)Nc1ccccc1,Potency,[1],inactive
same,Potency,[2],inactive
same,Potency,[4],inactive
COc1ccc(CCN2CCC(Nc3nc4ccccc4n3Cc3ccc(F)cc3)CC2)cc1,Potency,[1],inactive
same,Potency,[2],inactive
same,Potency,[4],inactive
c1ccc(CC2=NCCN2)cc1,Potency,[1],inactive
same,Potency,[2],inactive
same,Potency,[4],inactive
O=c1[nH]c2ccccc2n1CCCN1CCN(C(c2ccccc2)c2ccccc2)CC1,Potency,[1],inactive
same,Potency,[2],inactive
same,Potency,[4],inactive
COc1ccc2cc3[n+](cc2c1OC)CCc1cc2c(cc1-3)OCO2,Potency,[1],27300 nM (active)
same,Potency,[3],inactive
same,Potency,[4],19300 nM (active)
O=C(O)c1cccc(-c2noc(-c3ccccc3F)n2)c1,Potency,[1],inactive
same,Potency,[2],inactive
same,Potency,[4],inactive
CC1(C)O[C@@H]2C[C@H]3[C@@H]4CCC5=CC(=O)CC[C@]5(C)[C@@]4(F)[C@@H](O)C[C@]3(C)[C@]2(C(=O)CCl)O1,Potency,[1],inactive
same,Potency,[2],inactive
same,Potency,[4],inactive
O=Cc1ccc(O)c(O)c1O,Potency,[1],inactive
same,Potency,[3],inactive
same,Potency,[4],inactive
CCN(CC)CCOc1ccc(C(O)(Cc2ccc(Cl)cc2)c2ccc(C)cc2)cc1 (centres undefined),Potency,[1],inactive
same,Potency,[3],inactive
same,Potency,[4],inactive
CN1CCC(=C2c3ccccc3CCc3cccnc32)CC1,Potency,[1],inactive
same,Potency,[2],inactive
same,Potency,[4],inactive
CC(CNC1CCCCC1)OC(=O)c1ccccc1 (centres undefined),Potency,[1],inactive
same,Potency,[2],inactive
same,Potency,[4],inactive
CCOC(=O)c1ccc(C#Cc2ccc3c(c2)C(C)(C)CCS3)nc1,Potency,[1],inactive
same,Potency,[2],inactive
same,Potency,[4],inactive
CCOC(=O)OC(C)OC1=C(C(=O)Nc2ccccn2)N(C)S(=O)(=O)c2ccccc21 (centres undefined),Potency,[1],inactive
same,Potency,[2],inactive
same,Potency,[4],inactive
O=C(NOCC1CC1)c1ccc(F)c(F)c1Nc1ccc(I)cc1Cl,Potency,[1],inactive
same,Potency,[3],inactive
same,Potency,[4],inactive
CN(C)CCCOc1nn(Cc2ccccc2)c2ccccc12,Potency,[1],inactive
same,Potency,[2],inactive
same,Potency,[4],inactive
O=C(CCCN1CCN(c2ccc(F)cc2)CC1)NC1c2ccccc2CSc2ccccc21 (centres undefined),Potency,[1],24300 nM (active)
same,Potency,[3],inactive
CN(C)CC/C=C1\c2ccccc2Sc2ccc(Cl)cc21,Potency,[1],inactive
same,Potency,[3],inactive
same,Potency,[4],inactive
CCC(=O)O[C@]1(C(=O)CCl)[C@@H](C)C[C@H]2[C@@H]3CCC4=CC(=O)C=C[C@]4(C)[C@@]3(F)[C@@H](O)C[C@@]21C,Potency,[1],inactive
same,Potency,[3],inactive
same,Potency,[4],inactive
CCCOc1ccc2nc(NC(=O)OC)[nH]c2c1,Potency,[1],inactive
same,Potency,[3],17.2 nM (active)
same,Potency,[4],inactive
CC(=O)N(CC(=O)N(C)C)c1ccccc1,Potency,[1],inactive
same,Potency,[2],inactive
same,Potency,[4],inactive
C[C@@H]1CN(CCCn2c3ccccc3c3ccccc32)C[C@H](C)N1,Potency,[1],inactive
same,Potency,[3],inactive
same,Potency,[4],inactive
CC/C(=C(/CC)c1ccc(O)cc1)c1ccc(O)cc1,Potency,[1],inactive
same,Potency,[3],inactive
CC(NCCC(c1ccccc1)c1ccccc1)c1ccccc1 (centres undefined),Potency,[1],inactive
same,Potency,[3],inactive
CCO[C@@H]1O[C@H](C(COCc2ccccc2)OCc2ccccc2)[C@H](OCc2ccccc2)[C@H]1O (some centres undefined),Potency,[1],inactive
same,Potency,[3],inactive
same,Potency,[4],inactive
N[C@@H](Cc1cc(I)c(O)c(I)c1)C(=O)O,Potency,[1],inactive
same,Potency,[2],inactive
same,Potency,[4],inactive
CCOC(=O)Nc1ccc(NCc2ccc(F)cc2)nc1N,Potency,[1],inactive
same,Potency,[3],inactive
same,Potency,[4],inactive
CCCCOc1ccc(CC(=O)NO)cc1,Potency,[1],inactive
same,Potency,[3],inactive
same,Potency,[4],inactive
CN1CCC(=C2c3ccccc3CC(=O)c3sccc32)CC1,Potency,[1],inactive
same,Potency,[3],inactive
same,Potency,[4],inactive
CN(C)CCN(Cc1ccc(Cl)cc1)c1ccccn1,Potency,[1],inactive
same,Potency,[3],inactive
same,Potency,[4],inactive
CCCCCCCCCCCCCCCC[N+](C)(C)Cc1ccccc1,Potency,[1],inactive
same,Potency,[3],inactive
O=S(=O)(O)NC1CCCCC1,Potency,[1],inactive
same,Potency,[3],inactive
same,Potency,[4],inactive
CCOC(=O)[C@H](CCc1ccccc1)N[C@@H](C)C(=O)N(CC(=O)O)C1Cc2ccccc2C1,Potency,[1],inactive
same,Potency,[3],inactive
same,Potency,[4],inactive
C=C[C@@]1(C)CC(=O)[C@]2(O)[C@@]3(C)[C@@H](O)CCC(C)(C)[C@@H]3[C@H](O)[C@H](OC(C)=O)[C@@]2(C)O1,Potency,[1],inactive
same,Potency,[2],inactive
same,Potency,[4],inactive
CN(C)C(=S)SSC(=S)N(C)C,Potency,[5],4190 nM (active)
same,Potency,[6],168 nM (active)
same,Potency,[7],211 nM (active)
same,Potency,[8],872 nM (active)
same,Potency,[9],266 nM (active)
Cc1ccc([N+](=O)[O-])[c]2c1[O][Hg]2,Potency,[6],1060 nM (active)
same,Potency,[8],1550 nM (active)
same,Potency,[9],2660 nM (active)
COc1ccc2c3c1O[C@H]1[C@@H](O)C=C[C@H]4[C@@H](C2)N(C)CC[C@@]341,Potency,[7],23800 nM (active)

# — PubChem BioAssay (NCATS)
